Laboratory results from PubChem BioAssay (Tox21).
Where “and” joins values, the source holds several entries; their conditions need not be identical. Equal entries are not always repeated. Records with an inconclusive call do not appear. Values without a mark were called inactive. Calls of active or inactive are those of the source. Calls follow the shape of the dose curve; as a rule, active = well fitted inhibition curve with a large enough effect in the repeat runs; inconclusive = weak or mixed curves, or effect the other way; inactive = no such curve, though single readings can be large or run the other way.

target: Nuclear receptor subfamily 1 group I member 3 (Homo sapiens) (UniProt Q14994); experiment: qHTS assay to identify small molecule antagonists of the constitutive androstane receptor (CAR) signaling pathway (AID 1224838); details: HepG2-CYP2B6-hCAR luciferase, CITCO-stimulated, 24 h; series mostly up to 92.4 µM; activity, negative = inhibition: at the top concentration;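 also: HepG2 cells stably expressing hCAR with CYP2B6 luciferase reporter stimulated by CITCO; nearly all actives have a fitted effect of over 40% in size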
Sequence (Q14994 whole entry, looked up): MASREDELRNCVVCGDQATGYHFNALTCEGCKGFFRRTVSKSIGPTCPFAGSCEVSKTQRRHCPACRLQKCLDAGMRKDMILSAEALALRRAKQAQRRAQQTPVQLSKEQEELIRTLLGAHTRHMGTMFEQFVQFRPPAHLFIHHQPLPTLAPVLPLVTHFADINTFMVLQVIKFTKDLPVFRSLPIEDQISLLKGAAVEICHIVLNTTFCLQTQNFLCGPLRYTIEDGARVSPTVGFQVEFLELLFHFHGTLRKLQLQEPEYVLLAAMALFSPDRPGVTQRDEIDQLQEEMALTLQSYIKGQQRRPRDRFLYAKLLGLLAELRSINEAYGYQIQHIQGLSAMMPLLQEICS
Excerpt: U.S. Tox21 Program National Center for Advancing Translational Sciences [NCATS] NIH Chemical Genomics Center [NCGC] U.S. Environmental Protection Agency [EPA] National Institutes of Environmental Health Sciences [NIEHS] National Toxicology Program [NTP] U.S. Food and Drug Administration [FDA] Tox21 Assay Overview: The constitutive androstane receptor (CAR) is a nuclear receptor which regulates multiple drug metabolizing enzymes (DMEs) and transporters. Activating CAR will generally increase the transcription and subsequent translation of CYP2B6 and CYP3A4. These two DMEs represent about 50% of the drug metabolizing potential in the body. When CAR is deactivated, the metabolizing potential in the body will decrease, subsequently increasing the toxicity in the body or lowering the therapeutic potential of a pro-drug. Recently, there have also been studies performed indicating CARs role in energy metabolism and cancer therapy. Therefore, inhibiting CARs activity could have a potential effect on diabetes and cancer. Identifying environmental toxins and compounds which modulate CAR, through the use of the Tox21 10K compound collection, will be an important step in determining the toxicity and potential therapeutic effects these factors will have on the human body.
Tox21 Assay Protocol Summary: A double-stable (hCAR and CYP2B6-2.2kb) transfected cell line, derived from human hepatoma (HepG2) cells, was utilized for the duration of the quantitative high-throughput screens. The HepG2-CYP2B6-hCAR cells suspended in DMEM culture medium supplemented with 10% FBS, 5 ug/mL blasticidin, 0.5 mg/mL geneticin, 100 U/mL penicillin and 100 ug/mL streptomycin were dispensed at 2500 cells/4 uL/well in 1536-well white solid bottom plates using a Multidrop Combi. After the assay plates were incubated at 37 C/5% CO2 for 4 hrs, 23 nL of compounds at 15 concentrations (from 5-48 columns) or positive control (from 1 to 4 columns) were transferred to the assay plates using a Pintool station. One uL of CITCO, was added using a Flying Reagent Dispenser to generate a final concentration of 50 nM CITCO inside each well. After a 24 hr incubation period at 37 C/5% CO2, four uL of ONE-Glo reagent was added into the assay plates using a Flying Reagent Dispenser. After a 30 min incubation period at room temperature, the luminescence intensity in the assay plates was measured using a ViewLux plate reader.
% is scaled to controls: 0 for no effect and ±100 for the full control effect; potency is read from the fitted curve at half-maximal effect.

SMILES | activity, negative = inhibition | Potency
CCN(C(=O)c1cc(C)cc(OC[C@H](C)Nc2ccncc2)c1)C(C)C | 21.4% [at 42.5 µM] | –
Cc1cc(O)c(C(C)(C)C)cc1Sc1cc(C(C)(C)C)c(O)cc1C | – | 21.6 µM (active)
CCc1cc(Cc2cc(CC)cc(C(C)(C)C)c2O)c(O)c(C(C)(C)C)c1 | – | 21.7 µM (active)
CCOC(=O)/C=C(C)/C=C/C=C(C)/C=C/c1c(C)cc(OC)c(C)c1C | 15.1% [at 42.5 µM] | –
CC(=O)S[C@@H]1CC2=CC(=O)CC[C@]2(C)[C@H]2CC[C@@]3(C)[C@@H](CC[C@@]34CCC(=O)O4)[C@H]12 | – | 54.5 µM (active)
Clc1ccc2cc3ccccc3cc2c1 | 146% | –
Cc1[nH]cnc1C[C@H]1CCc2c(C)c3ccccc3n2C1=O | – | 59.6 µM (active)
O=C(O)c1ccc(Cl)c(Cl)c1 | -2.25% | –
CC(C)CCCCCCCCCCCCCCC(=O)O | 6.39% | –
CCCCCCCCCOC(=O)c1ccc(O)cc1 | -4.63% | –
Clc1ccc2n[nH]nc2c1 | -5.29% | –
Cc1cccc(CN2CCN(C(c3ccccc3)c3ccc(Cl)cc3)CC2)c1 (stereo not given) | 6.55% [at 42.5 µM] | –
NNc1nc(-c2ccc(N)cc2)cs1 | 72.7% | –
Nc1nc2ccccc2n1Cc1ccc(F)cc1 | -2.21% [at 42.5 µM] | –
CCC1OCC(COc2ccc(Oc3ccccc3)cc2)O1 (stereo not given) | 157% | –
Oc1ccc2cc(SSc3ccc4cc(O)ccc4c3)ccc2c1 | – | inactive
S=c1[nH]c2ccccc2s1 | 38.8% | –
Nc1c2ccccc2nc2ccccc12 | – | 956 nM (active) and 1.68 µM (active)
CCCC(c1cc(C(C)(C)C)c(O)cc1C)c1cc(C(C)(C)C)c(O)cc1C | – | 24.6 µM (active)
CCCCCCCC[N+](CCCCCCCC)(CCCCCCCC)CCCCCCCC | – | 21.6 µM (active)

SMILES | activity, negative = inhibition | Potency
CCN(CC)CCNC(=O)c1c(C)[nH]c(/C=C2\C(=O)Nc3ccc(F)cc32)c1C | – | 10.6 µM (active)
CC[C@@]1(O)C(=O)OCc2c1cc1n(c2=O)Cc2c-1nc1ccccc1c2/C=N/OC(C)(C)C | – | 0.0376 µM (active)
CCCCCCCCCCCCCC[P+](CCCC)(CCCC)CCCC (tested in a mixture with another compound) | – | 17.3 µM (active)
CCCCCCCCCCCC[N+](C)(C)CCCCCCCCCCCC | – | 27.3 µM (active)
CCc1cc(Cc2cc(CC)c(N)c(CC)c2)cc(CC)c1N | -6.82% | –
Clc1ccc2nsnc2c1NC1=NCCN1 | 0.756% [at 42.5 µM] | –
Clc1ccc(C(Cn2ccnc2)OCc2ccc(Sc3ccccc3)cc2)c(Cl)c1 (stereo not given) | 38% [at 42.5 µM] | –
CC(=O)N1CCN(c2ccc(OC[C@H]3CO[C@](Cn4ccnc4)(c4ccc(Cl)cc4Cl)O3)cc2)CC1 | -111% | –
O=C1CCCc2c1cc1ccc3cccc4ccc2c1c34 | -28.2% | –
CCCCCCC[N+](CC)(CC)CCCCc1ccc(Cl)cc1 | -5.06% [at 42.5 µM] | –
COc1ccc(C(=O)/C(Br)=C\C(=O)O)cc1 | 64.7% | –
CCN(Cc1cccnc1)C(=O)c1cccc(Cl)c1[C@]1(C)C(=O)N(Cc2ccc(OC)cc2OC)c2ccc(Cl)cc21 | 142% | –
CCCCCCCCCCCCCCCS(=O)(=O)Oc1ccccc1 | 6.36% [at 42.5 µM] | –
CCCCCCCC/C=C/CCCCCCCC1=NCCN1CCO | – | 61.1 µM (active)
CCCCCCCCCCn1cc[n+](CCCCCCCCCC)c1C | – | 30.7 µM (active)
Cc1cccc2c1cc1ccc3cccc4ccc2c1c34 | 182% | –
O=[N+]([O-])c1cc(Cl)c(Cl)c(Cl)c1Cl | -6.43% | –
Fc1ccc(C(c2ccc(F)cc2)N2CCN(C/C=C/c3ccccc3)CC2)cc1 | 8.14% [at 42.5 µM] | –
O=C(c1ccc(O)cc1O)c1ccc(O)cc1O | – | inactive
CCCCCCCCn1sc(Cl)c(Cl)c1=O | – | 27.3 µM (active)
